Inconclusive results are not listed. Calls of active or inactive are those of the source. The call rests on the fitted dose curve; in most records, active means well fitted cell-killing curve with a large enough effect; inconclusive means small, poorly fitted or top-dose-only effect; inactive means flat fitted curve, though single readings scatter.
Test: qHTS assay to identify small molecule inhibitors of chordoma cells - UCH-2 (AID 1259356)
Settings: UCH-2 chordoma viability, CellTiter-Glo ATP luminescence, 48 h; series mostly up to 46.1 µM; activity change, negative = inhibition: at the top concentration
On the % scale 0 is the no-effect control and ±100 the full control effect; potency means the concentration at half of the fitted maximal effect.

| Structure (SMILES) | activity change, negative = inhibition | Potency |
| --- | --- | --- |
| CC1=C(/C=C/C(C)=C/C=C/C(C)=C/C=C/C=C(C)/C=C/C=C(C)/C=C/C2=C(C)C(=O)CCC2(C)C)C(C)(C)CCC1=O | -14% (inactive) | – |
| CCNC(=O)[C@@H]1CCCN1C(=O)[C@H](CCCN=C(N)N)NC(=O)[C@H](CC(C)C)NC(=O)[C@@H](Cc1c[nH]c2ccccc12)NC(=O)[C@H](Cc1ccc(O)cc1)NC(=O)[C@H](CO)NC(=O)[C@H](Cc1c[nH]c2ccccc12)NC(=O)[C@H](Cc1cnc[nH]1)NC(=O)[C@@H]1CCC(=O)N1 | – | 18.3 µM (active) |
| COc1ccc(CCNC[C@H](O)c2ccc(O)cc2)cc1OC | 1.27% (inactive) | – |
| CC[C@H]1OC(=O)[C@H](C)[C@@H](O[C@H]2C[C@@](C)(OC)[C@@H](O)[C@H](C)O2)[C@H](C)[C@@H](O[C@@H]2O[C@H](C)C[C@H](N(C)C)[C@H]2O)[C@](C)(O)C[C@@H](C)/C(=N\OCOCCOC)[C@H](C)[C@@H](O)[C@]1(C)O | 4.17% [at 20.6 µM] (inactive) | – |
| CCN(CC)Cc1cc(Nc2ccnc3cc(Cl)ccc23)ccc1O | -3.24% [at 20.6 µM] (inactive) | – |
| C#C[C@]1(O)CC[C@H]2[C@@H]3CCC4=CCCC[C@@H]4[C@H]3C(=C)C[C@@]21CC | 9.17% (inactive) | – |
| CCOC(=O)C1=C(C)NC(C)=C(C(=O)OCC)C1c1ccccc1C=CC(=O)OC(C)(C)C | 28.4% (inactive) | – |
| C[C@]12O[C@H](C[C@]1(O)CO)n1c3ccccc3c3c4c(c5c6ccccc6n2c5c31)CNC4=O | – | 10.3 µM (active) |
| CC1=C(/C=C/C(C)=C/C=C/C(C)=C/CO)C(C)(C)CCC1 | 8.4% (inactive) | – |
| Clc1cc(Cl)c(OCC#CI)cc1Cl | 5.07% (inactive) | – |

From PubChem BioAssay (NCATS)
